# HCV inhibitor = inhibitors of hepatitis C virus infection | Potency, µM (series often up to 41.8 µM), for inactives: top-dose activity change, negative = inhibition, usual class: inhibitors | Huh7.5.1 HCVcc-Cre infection, luciferase reporter, 44 h | AID 651820 | 340,000 compounds, 3.4% hits; also: % is scaled to controls: 0 for no effect and ±100 for the full control effect
#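 Reporter virus HCVcc-Cre (~0.5 moi) infects cells exposed to compound; seeding density 1,000 cells/well with 4 h settling beforehand. Luminescence, 15 sec read, taken 44 h post-infection following a 15 min RT substrate incubation.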
# Pf growth 48h = inhibits P. falciparum growth in the first generation, 48 h | 310,000 compounds, 5.9% hits | Potency, µM (titrated, usually from 28.7 µM), for the others: at the top dose activity change, negative = inhibition, most hits filed as inhibitors | P. falciparum luciferase growth in erythrocytes, 48 h; also: % is scaled to controls: 0 for no effect and ±100 for the full control effect
#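 Luciferase-expressing parasites in RBCs, 2% Hct / 0.1% parasitemia final; RPMI 1640 + 0.5% Albumax; 37 C, 5% CO2, one generation; luminescence read-out, lower signal = inhibition.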
# SARS PLpro yeast = inhibitors of SARS-CoV papain-like protease in yeast; S. cerevisiae expressing SARS-CoV PLpro, growth rescue; Potency, µM (titrated, usually from 32.9 µM), for inactives: at the top dose activity, positive = growth rescue, hits mostly activators; 330,000 compounds, 0.19% hits; calls by dose curve; also: 0% is about no effect; nearly all actives have a fitted effect of over 55% in size
# AMA1-RON2 inh = AMA1-RON2 (P. falciparum) interaction inhibition | AlphaScreen AMA1-biotinylated RON2 peptide binding | Potency, µM (titrated, usually from 58.2 µM), inactives show at the highest dose activity change, negative = inhibition, most hits filed as inhibitors | 360,000 compounds, 0.2% hits | AID 720542;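 also: 0% = vehicle wells and -100% = peptide control; nearly all actives have a fitted effect of over 45% in size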
#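 AMA1 (3D7) with his tag at 25 nM final met compounds first, then biotinylated RON2 peptide at 25 nM; detection used donor plus acceptor beads, 10 µg/mL apiece, read by AlphaScreen after 30 min at room temperature.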
# NS1 function inh = blocks influenza NS1 protein function | Potency, µM (top dose mostly 46.1 µM), for inactives: top-dose activity, positive = more growth | 270,000 compounds, 0.4% hits | AID 2326; calls by dose curve; also: actives are rising curves; nearly all actives have a fitted effect of over 50% in size
#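 Growth recovery, yeast-based: influenza A NS1 expressed in S. cerevisiae causes slow growth, and suppressors are detected by OD600. The parent strain without NS1 is used as positive control.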
# Pf growth 96h = P. falciparum growth inhibition at 96 hours. P. falciparum luciferase reporter growth, 96 h. 320,000 compounds, 6.9% hits. Potency, µM (top dose mostly 28.7 µM), inactives show at the top dose activity change, negative = inhibition, actives largely listed as inhibitors; also: % is scaled to controls: 0 for no effect and ±100 for the full control effect
#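 Two parasite generations (96 h, 37 C, 5% CO2) of compound exposure in infected erythrocytes (0.05% parasitemia, 2% hematocrit). Luciferase-reporter P. falciparum; decreased luminescence indicates inhibited growth, aimed at apicoplast-acting delayed death.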
# The depositor's hits bear a star; ? = inconclusive; / = no result shown; [ ] = another dose, or the depositor's remark. An excerpt weighted towards active compounds, which were near 12% of everything screened. Unless noted, calls follow the shape of the dose curve; as a rule, active = well fitted curve in the direction sought with a large enough effect; inconclusive = small, poorly fitted or top-dose-only effect, or another doubt; inactive = no such curve, though single readings can be large; an effect the other way counts as inactive or inconclusive. Potency is read from the fitted curve at half-maximal effect.
SMILES,HCV inhibitor,Pf growth 48h,SARS PLpro yeast,AMA1-RON2 inh,NS1 function inh,Pf growth 96h
Cc1cc([N+](=O)[O-])ccc1NC(=O)COc1nsnc1N1CCOCC1,?,1.9µM*,2%,-14%,-5%,-26%
Cc1cccc(C)c1NC(=O)CN(C)C(=O)C1CC(=O)N(c2cccc3ccccc23)C1 (stereo unspecified),-4%,?,-6%,-6%,/,?
Cc1ccc(NC2=C(N3CCCCC3)C(=O)c3ccccc3C2=O)cc1,-5%,0.17µM*,3%,2%,-13%,0.074µM*
COc1ccc(OC)c(C2CC(c3c(-c4ccccc4)c4cc(Cl)ccc4[nH]c3=O)=NN2S(C)(=O)=O)c1 (stereo unspecified),-14%,9.3µM*,4%,5%,20%,2.1µM*
Cc1cc(NCc2ccccc2)c2ccccc2n1,11µM*,3.3µM*,-2%,-2%,?,?
Cc1onc(-c2ccccc2)c1C(=O)c1c[nH]c(C(=O)NCc2ccncc2)c1,?,363%,1%,9%,/,37%
COc1ccc(NC(=O)CC2C(=O)N(c3cccc(OC)c3)C(=O)N2Cc2ccco2)cc1 (stereo unspecified),-15%,-4%,-1%,0%,-3%,9.3µM*
Cc1cc(C(=O)N[C@H](c2ccccc2)[C@@]2(C)C[C@@H]2[C@@H](C)C(=O)Nc2ccc3ccccc3c2)no1,?,?,14%,11%,8%,12µM*
COCCN(Cc1ccccc1)C(=O)c1c(C)nn(-c2ccccc2)c1C,29%,-27%,1%,2%,/,?
COc1ccc(-n2c(Cc3cccn3C)nnc2SCC(=O)Nc2ccc(C(C)=O)cc2)cc1,-12%,/,6%,6%,?,0.47µM*
O=C(NCCc1ccccc1Cl)C1CCC(=O)N(CC2CCCCC2)C1 (stereo unspecified),8%,-9%,-2%,-3%,-18%,13µM*
COc1ccc(CN2CCC(n3nccc3NC(=O)C3CCCC3)CC2)c(OC)c1,-15%,?,2%,-20%,5%,5%
CCc1ccc(Nc2nnc(SCC(=O)N(C)C3CCS(=O)(=O)C3)s2)cc1 (stereo unspecified),-2%,9.3µM*,-1%,19%,-5%,?
COc1cc(NC(=O)COc2cc3oc(=O)cc(C)c3cc2Cl)cc(OC)c1OC,0%,-2%,3%,8%,-6%,-4%
CCN1CCN(c2c(/C=C3\SC(=S)N(Cc4ccco4)C3=O)c(C)c(C#N)c(=O)n2C)CC1,2.2µM*,2.3µM*,1%,16%,12%,?
O=[N+]([O-])c1cccc(/C=C/c2nc[nH]c2[N+](=O)[O-])c1,4%,?,-1%,8%,1%,1.5µM*
Cc1ccnc(NC(=O)c2sc3ccccc3c2Cl)c1,-7%,165%,3%,-10%,3%,12%
COc1ccc(OC)c(C(=O)CSc2nnc(-c3cccs3)n2C)c1,-3%,?,5%,-7%,-11%,/
CC(C)N(CCn1c(SCC(=O)Nc2cccnc2Cl)nc2ccccc2c1=O)C(C)C,?,?,0%,-1%,/,5.9µM*
Cn1ccc(C(=O)NC(=S)N2CCSCC2)n1,6%,-14%,1%,39%,3%,33%
C=CCNC(=S)NCc1cccnc1,20%,13%,5%,9%,8%,51%
O=C(CN1CCNCC1)Nc1ccc(Oc2ccccc2)cc1,7.9µM*,-25%,6%,-5%,-3%,21%
O=[N+]([O-])c1ccc(C[n+]2cccc3ccc4cccnc4c32)cc1,?,0.26µM*,0%,81%,6%,?
CN1CCN(C(=O)c2cccn(Cc3c(Cl)cccc3Cl)c2=O)CC1,6%,-3%[0.00184 µM],2%,8%,2%,-21%
COC(=O)c1ccccc1NC(=O)CN(c1c(C)cccc1C)S(C)(=O)=O,12%,271%,-4%,10%,9%,?
SMILES,HCV inhibitor,Pf growth 48h,SARS PLpro yeast,AMA1-RON2 inh,NS1 function inh,Pf growth 96h
CCCC[C@]12Cc3cc(OC)c(OC)cc3C(O1)C1=C(O2)C(=O)c2ccccc2C1=O,/,1.3µM*,-2%[6.58 µM],/,11%,26%[5.75 µM]
Nc1nc(-c2cccnc2)cc(-c2cc(-c3cccnc3)nc(N)n2)n1,/,/,/,/,-3%,/
COc1nc(NCCC2=CCCCC2)nc(OC)n1,-4%,10µM*,-9%,?,-33%,?
COCCn1c(=O)[nH]c2cc(C(=O)NCCCN3CCN(c4ccc(F)cc4)CC3)ccc2c1=O,10µM*,8%,3%,5%,2%,?
COCCCn1c(SCC(=O)Nc2ccc(C(=O)OC)cc2)nc2ccccc2c1=O,-13%,8.3µM*,2%,?,-13%,?
CCOC(=O)c1c(S(=O)(=O)NCC(=O)Nc2ccccc2)c(C)n(C)c1C,1%,5%,-5%,2%,-10%,52%
CCN(C(=O)CSc1nnc(NCc2ccccc2)s1)C1CCS(=O)(=O)C1 (stereo unspecified),8%,15%,0%,4%,/,?
Cc1ccc(S(=O)(=O)NCc2cccc([N+](=O)[O-])c2)cc1,/,/,/,-7%,-1%,/
Cc1nn(-c2ccccc2)c(Cl)c1C(=O)NC1CCCCC1,0%,-20%,-1%,-17%,-5%,93%
CCCC[C@]12Cc3ccccc3[C@H](O1)C1=C(O2)C(=O)c2ccccc2C1=O,/,?,2%[6.58 µM],/,-9%,0.85µM*
CC(OC(=O)c1cccc(-n2cnnn2)c1)C(=O)Nc1cccc(Cl)c1 (stereo unspecified),8.9µM*,-14%,1%,19%,/,7%
COC(=O)c1c(-c2cc(OC)c(OC)c(OC)c2)c2ccnc(OCc3ncccn3)c2c(=O)n1Cc1ccnc(C)c1,/,/,/,/,-21%,/
CCN(C(=O)CSc1nc2cc(S(=O)(=O)N(CC)CC)ccc2o1)C1CCS(=O)(=O)C1 (stereo unspecified),?,?,-2%,4%,12%,?
CC(C)N1CCN(C(=O)c2ccc([N+](=O)[O-])cc2)CC1,23%,/,/,-20%,/,/
COc1ccc(C(=O)NC(=S)NCc2cccnc2)cc1Br,?,-25%,15%,20%,-3%,16%
CC(=O)C1=CCC(c2ccccc2Cl)N(S(=O)(=O)c2ccc(C)cc2)C1 (stereo unspecified),/,/,/,-7%,/,/
NS(=O)(=O)c1ccc(CCNCc2ccccc2OCc2ccc(Cl)cc2)cc1,13µM*,10µM*,1%,0%,5%,?
COC(=O)c1sccc1NC(=S)N1CCN(c2cc(C)ccc2C)CC1,?,10µM*,-85%,-16%,-11%,-24%
